Test results published in PubChem BioAssay (NCI).
Several values for one entry are separate records, joined by “and”; a condition that tells them apart may be missing. Identical values can stand only once. About 79,000 compounds went through this panel and 15% of them were active in at least one assay; those are over-represented in the sample as a whole. Activity calls are given as the source filed them. No stated cut-off is given here; in the data, active means growth inhibition above about 70%; inactive means the rest.

Columns and labels:
[1] = NCI Yeast Anticancer Drug Screen. Data for the rad50 strain (AID 155);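 further: 0% = growth of vehicle-only cultures of the same strain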; details: S. cerevisiae rad50 strain growth inhibition; at 50.0 µM; stronger effect = higher value
How it was run: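 Relative growth inhibition (compound vs vehicle) was measured in yeast with a defined repair-gene alteration.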

[2] = NCI Yeast Anticancer Drug Screen. Data for the mec2-1 strain (AID 157); details: S. cerevisiae mec2-1 strain, at 50.0 µM, stronger effect = higher value
How it was run: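 Mutant yeast (mec2-1) grown with compound; growth inhibition relative to vehicle control reported.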

[3] = NCI Yeast Anticancer Drug Screen. Data for the sgs1 mgt1 strain (AID 161);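 further: 0% = growth of cultures given vehicle only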; details: S. cerevisiae sgs1 mgt1 strain, at 50.0 µM, stronger effect = higher value
How it was run: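 Compounds are added to genetically altered yeast, and growth is compared with cultures given vehicle alone to give percent inhibition.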

[4] = NCI Yeast Anticancer Drug Screen. Data for the cln2 rad14 strain (AID 165);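 further: 0% = growth equal to vehicle treated cultures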; details: S. cerevisiae cln2 rad14 strain, at 50.0 µM, stronger effect = higher value
How it was run: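 Readout is yeast growth inhibition versus vehicle-treated controls, using a strain with cln2 and rad14 alterations exposed to compound.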

[5] = NCI Yeast Anticancer Drug Screen. Data for the bub3 strain (AID 167); details: S. cerevisiae bub3 mutant strain, at 50.0 µM, stronger effect = higher value
How it was run: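 Screening used yeast with an engineered genetic alteration affecting cell cycle control. Compound-exposed cultures were compared with vehicle cultures, and reduced growth was taken as inhibition.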

[6] = NCI Yeast Anticancer Drug Screen. Data for the mlh1 rad18 strain (AID 175); details: S. cerevisiae mlh1 rad18 strain growth inhibition; at 50.0 µM; stronger effect = higher value
How it was run: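 Genetically defined yeast (DNA repair-deficient) exposed to compounds; growth inhibition determined relative to vehicle.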

Measured: growth inhibition

CC(C)N1CCc2cc3c(cc2C1)OCO3
inactive: [1] 9.8% | [2] 11.1% | [3] 1.3% | [4] 1.25% | [5] -17.5% | [6] 23%

NC(CCCCCP(=O)(O)O)C(=O)O (centres undefined)
inactive: [1] -38.8% | [2] -29.8% | [3] -63.3% | [4] -12.3% | [5] -17.4% | [6] -37.5%

OCC(O)C(O)C(O)C1C[O][Sb][O]1 (centres undefined)
inactive: [1] 0.85% | [2] 3.6% | [3] 7.85% | [4] -11.2% | [5] -2.85% | [6] 8.2%

CC1(C)OCC(C2NC2C2COC(C)(C)O2)O1 (centres undefined)
inactive: [1] -4.55% | [2] -6.85% | [3] -11.1% | [4] -40.4% | [5] -10.9% | [6] 6.5%

CCCCCCCCCCCC[C@@H](O)[C@H]1CC[C@H]([C@H](O)CCCC[C@H](O)CCCCC[C@@H](O)CC2=C[C@H](C)OC2=O)O1
inactive: [1] 10% | [2] -7.05% | [3] -20.8% | [4] -7.5% | [5] -1.65% | [6] -41.2%

CCCCCCCCCCCCBr
inactive: [1] 10.7% | [2] -7.4% | [3] -5.1% | [4] -12.7% | [5] -10.3% | [6] -1.05%

O=C(O)C(CSC(c1ccccc1)c1ccccc1)N1C(=O)c2ccccc2C1=O (centres undefined)
inactive: [1] 47.9% | [2] 36.4% | [3] 46.4% | [4] 43.3% | [5] 29.1% | [6] 44.7%

COc1cc2c(cc1OC)C1CC(OC(=O)c3ccccc3)(c3nccc4cc(OC)c(OC)cc34)CCN1CC2 (centres undefined)
inactive: [1] 26.9% | [2] 13.9% | [3] 20.6% | [4] 4.95% | [5] -0.8% | [6] 32.5%

COc1nc2ccccc2nc1N1CC1
inactive: [1] -3.25% | [2] -31% | [3] -15% | [4] 6.9% | [5] -24.6% | [6] -1.65%

COc1ccc(CC(N)c2ccccc2)cc1 (centres undefined)
inactive: [1] 8.25% | [2] 18.1% | [3] 6.4% | [4] 10.2% | [5] 12.8% | [6] -3.5%

COc1ccc(N=NC(=O)NC(CC(C)C)C(=O)NCC(=O)O)cc1 (centres undefined)
inactive: [1] -0.8% | [2] 2.45% | [3] 10.4% | [4] 28.8% | [5] 5.35% | [6] 5.35%

CCCCOP(=O)(/C=C/c1ccccc1)OCCCC
active: [1] 86.3% | [2] 77.9% | [3] 80.2% | [5] 74.2% | [6] 80.8%
inactive: [4] 24.7%

CC12CC3CC(C1)CC(N=[N+]=[N-])(C3)C2
inactive: [1] -16.4% | [2] -1.3% | [3] -2.65% | [4] 1.3% | [5] -0.95% | [6] -2.6%

C=Cc1cc(OC)c2c(c1)c(=O)oc1c2cc(OC)c2c(O)ccc(C3OC(C(C)O)C(O)C3O)c21 (centres undefined)
active: [1] 88% | [2] 91.7% | [3] 89.1% | [4] 90.2% | [5] 90% | [6] 89.3%

CCC[CH2][Pb]([CH2]CCC)([CH2]CCC)[O]C(C)=O
inactive: [1] 9.6% | [2] -7.95% | [3] 16.1% | [4] 25.1% | [5] 25% | [6] 13.3%

CCN(CC)CCn1ncc2c(N)ncnc21
inactive: [1] -0.25% | [2] -9% | [3] -26.4% | [4] -19.6% | [5] -22.8% | [6] -1.15%

CC(=O)N1CCCN(C)/C1=N/[N+](=O)[O-]
inactive: [1] -20.1% | [2] -14.8% | [3] -6.7% | [4] -10.9% | [5] -15.4% | [6] -13.9%

C[CH2][Sn]([CH2]C)([O]c1cccccc1=O)[O]c1cccccc1=O
inactive: [2] 18.8% | [4] -15.6% | [5] 7.8% | [6] 52.5%
active: [1] 87.1% | [3] 94.2%

CCCC(=O)O.[Ni]
inactive: [1] 8.1% | [2] -4.05% | [3] -6% | [4] -39.9% | [5] -20.2% | [6] -2.7%

CCC1(/C(C)=C/C(C)C)C(=O)NC(=O)NC1=O
inactive: [1] 15.8% and 16.3% | [2] 12.8% and 4.6% | [3] 1% and 6.15% | [4] 8.8% and -11.4% | [5] 4.65% and 2.35% | [6] 4.15% and 5.05%

CC(=O)NN=C(N)N
inactive: [1] 3.15% and -2% | [2] -1.5% and 2.75% | [3] -0.55% and 11.7% | [4] -29.9% and -24.1% | [5] -6.75% and -10.2% | [6] 14.1% and 5.9%

O=C(/C=C/c1ccc([N+](=O)[O-])cc1Cl)Nc1cccc(S(=O)(=O)F)c1
inactive: [1] 6% | [2] 16.8% | [3] -0.35% | [4] 18.2% | [5] -6.3% | [6] -8.2%

CCCCCCCCCCCCCCCCCCC[As](=O)(O)CCCCCCCCCCCCCCCCCCC
inactive: [1] 46.2% | [2] 19.2% | [3] 23.4% | [4] -2.2% | [5] 13.4% | [6] 30.4%

CC1(C)OP23(NC(=O)OC2(C(F)(F)F)c2ccccc2O3)OC1(C)C (centres undefined)
inactive: [1] -14.6% | [2] -13.5% | [3] -40.5% | [4] -4.1% | [5] -41.6% | [6] -27.4%

C[CH2][Sn]([CH2]C)([O]C(=O)c1ccc(F)cc1)[O]C(=O)c1ccc(F)cc1
inactive: [1] 30.5% | [2] 17.7% | [3] 38.5% | [4] 15.1% | [5] 15.2% | [6] 17.6%

CC(C)C(CC[C@@H](C)C1CC[C@@]2(C)C3=C(CC[C@]12C)[C@@]1(C)CC[C@H](O)C(C)(C)[C@@H]1CC3)S[As](C)C (some centres undefined)
inactive: [1] 40.4% | [2] -0.5% | [3] 26.7% | [4] 31.6% | [5] -4.35% | [6] 32.8%

N#CCCCCl
inactive: [1] 27.1% | [2] 15.8% | [3] 14.9% | [4] 26.1% | [5] 29.8% | [6] 30.5%

Cc1cc2[nH]c3c(C#N)c(OC(=O)N(C)C)c(C)c(=O)n3c2cc1C
inactive: [1] 37.3% | [2] 22.3% | [3] 31.6% | [4] 17.1% | [5] 27.9% | [6] 39%

[CH3][Sn]([CH3])([CH3])[O]C(=O)CNC(=O)c1ccccc1
inactive: [1] -8.55% | [2] -4.1% | [3] -2.3% | [4] 27.9% | [5] 4.25% | [6] -0.3%

COc1ccc(C(=O)O)cc1OC
inactive: [1] -0.25% | [2] 9.45% | [3] -18.8% | [4] 7.4% | [5] -9.5% | [6] 5%

O=Cc1cn(CCCCCCCCCCCCn2cc(C=O)c3ccccc32)c2ccccc12
inactive: [1] -2.75% | [2] -10.8% | [3] 0.25% | [4] -5.55% | [5] 7.35% | [6] -12.8%

CC(=O)CC(C)=O.[In]
inactive: [1] 23.8% | [2] 42.6% | [3] 34.5% | [4] 29.4% | [5] 27.6% | [6] 2.65%

O=C(O)C(O)C(O)C(O)C(O)C(O)C(O)CO.[Cd] (centres undefined)
inactive: [1] 29.4% and 27.9% | [2] 15.2% and 26.5% | [3] 20.2% and 20.4% | [4] 19.4% and 28.7% | [5] 4.6% and -7.8% | [6] -1.55% and 0.55%

C[C@]12CC[C@H](O)C[C@H]1CC[C@@H]1[C@@H]2CC[C@]2(C)[C@@H](C3=CC(=O)OC3)[C@@H](O)C[C@]12O
inactive: [1] -6.05% | [2] -15.8% | [3] 2.35% | [4] -16.8% | [5] -0.15% | [6] 8.1%
